PLCg1 inh – PLC-gamma1 enzyme inhibitors, primary screen, biochemical, fluorescence, purified enzyme; inhibition, % at 12.2 µM; 1-phosphatidylinositol 4,5-bisphosphate phosphodiesterase gamma-1 (Homo sapiens), P19174; 370,000 compounds, 0.84% hits; AID 720700, 2013; fluorogenic substrate; in the data active = inhibition above about 9.5%
PLCb3 inh – human PLC-beta3 inhibitors, primary screen, biochemical, fluorescence | 1-phosphatidylinositol 4,5-bisphosphate phosphodiesterase beta-3 (Homo sapiens), Q01970 | 370,000 compounds, 0.18% hits | AID 720704, 2013 | inhibition, % at 12.2 µM | Purified PLC-beta3, fluorogenic substrate; in the data active = inhibition above about 11%;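 also: 0% = median of compound wells on plate and 100% = full blocker control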
ADAM17 inh – ADAM17 inhibitors, primary screen, biochemical, QFRET; Disintegrin and metalloproteinase domain-containing protein 17 (Homo sapiens), P78536; recombinant ADAM17, EDANS/DABCYL FRET peptide cleavage; inhibition, % at 6.95 µM; 370,000 compounds, 0.83% hits; AID 720648, 2013;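 active = inhibition above the mean of compounds lying between control limits plus 3 SD, set per campaign, cut at about 8.5% in these data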;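 also: 0% = DMSO-only wells as the low control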
ADAM10 inh – human ADAM10 inhibitors, primary screen, biochemical, QFRET, HTS; Disintegrin and metalloproteinase domain-containing protein 10 (Homo sapiens), O14672; recombinant ADAM10, EDANS/DABCYL FRET peptide cleavage, 3 h; inhibition, % at 7 µM; 370,000 compounds, 0.62% hits;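 active = inhibition above a per-campaign cutoff equal to the mean of compounds falling between control-based bounds plus 3 SD, cut at about 20% in these data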;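 also: 0% = DMSO wells while the 100% control is not disclosed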
proKLK7 act – proKLK7 zymogen activators, primary screen, biochemical, fluorescence intensity; Kallikrein-7 (Homo sapiens), P49862; purified proKLK7, EDANS-DABCYL substrate fluorescence; 100% is mature enzyme control, 0% vehicle; activation, % at 7 µM; 370,000 compounds, 0.9% hits; AID 652039, 2013;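 active = activation above the mean of all tested compounds plus 3 SD, computed per campaign excluding outliers beyond control limits, cut at about 13% in these data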
Target sequence (P49862 whole entry, looked up): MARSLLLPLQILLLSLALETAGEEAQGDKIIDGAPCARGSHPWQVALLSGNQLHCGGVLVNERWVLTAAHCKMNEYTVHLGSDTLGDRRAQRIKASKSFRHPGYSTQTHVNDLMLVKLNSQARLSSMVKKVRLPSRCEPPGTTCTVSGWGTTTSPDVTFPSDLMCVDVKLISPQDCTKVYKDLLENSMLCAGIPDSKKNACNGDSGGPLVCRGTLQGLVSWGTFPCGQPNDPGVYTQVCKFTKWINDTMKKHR
KLK7 act conf – proKLK7 zymogen activators, confirmation, biochemical, fluorescence intensity, triplicate; 3,200 compounds, 68% hits; shares compounds with proKLK7 act; purified proKLK7, EDANS-DABCYL substrate fluorescence; scaled: vehicle 0, mature enzyme 100; activation, % at 7 µM;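 active = activation, as change over the incubation, above the mean of all tested compounds plus 3 SD, cut at about 13% in these data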
EDANS interfere – EDANS-DABCYL substrate optical interference, artefact control for kallikrein-7 zymogen activator project, biochemical, fluorescence intensity, high throughput; shares compounds with proKLK7 act; no enzyme, 4 h; solvent 0%, active enzyme control 100%; activation, % at 7 µM; 3,200 compounds, 80% hits; AID 686952, 2013;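 active = activation above the all-compound mean plus 3 SD, ignoring values outside control-based bounds, cut at about 4.8% in these data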;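 also: value is the 4 h activation minus the activation read at time zero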
K7 EDANS ctr – EDANS fluorescence interference in dose response, no enzyme; AID 720493; EC50, µM; EDANS-DABCYL peptide fluorescence interference; 250 compounds, 20% hits; shares compounds with proKLK7 act;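 active = compounds that raise the fluorescence signal in this interference counterscreen, with EC50 at or below 10 µM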;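 also: intact quenched peptide substrate alone read at 355 nm excitation and 520 nm emission; signal is fluorescence gain from T0 to T4 after four hours at room temperature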
Numbers without * were called inactive; i = inactive; / = no result shown; ! = not confirmed by another sample. Only some compounds are listed: those with a hit (about 2.9% of all), similar ones and a draw of the others.

SMILES	PLCg1 inh	PLCb3 inh	ADAM17 inh	ADAM10 inh	proKLK7 act	KLK7 act conf	EDANS interfere	others
Nc1nonc1C(=O)NCCNCc1ccccc1OCc1ccccc1F	0	-1	-7	0	-1	/	/
O=C(CCCn1c(SCC(=O)Nc2ccccc2Cl)nc2ccccc2c1=O)NCC1CCCO1 (stereo not given)	-5	-8	7	-17	0	/	/
CC(C)(C)CC(=O)Nc1cccc2c1CCCC2	2	0	0	11	0	/	/
COC(=O)c1ccccc1NS(=O)(=O)c1ccc2c3c(cccc13)C(=O)N2	-256	-259	-26	-71	2	/	/
O=C(COC(=O)c1ccccc1NCCO)NCCC1=CCCCC1	i	i	-447	i	10	/	/
CCC(SC1=N/C(=C/c2ccccc2OC)C(=O)N1c1ccccc1)C(=O)Nc1cc(C)on1 (stereo not given)	-33	-36	4	12	39*	-9	-6
CCCN1C(=O)c2ccccc2NC1c1ccc(C)cc1 (stereo not given)	-287	-341	-372	i	14*	10	7.3*
CCOc1c2ccoc2nc2c(OC)c(OC)ccc12	i	i	-279	i	13*	9	14*
COc1cc(Cn2c3ccc(NC(=O)NCc4ccc(F)cc4)cc3c(=O)n2C)ccc1F	-352	-492	-478	i	3	/	/
Cc1cccn2c(=O)c3cc(C(=O)N(C)C)n(C)c3nc12	i	i	-236	i	26*	27*	29*
CCN(CC)S(=O)(=O)c1ccc(Nc2nc3ccccc3n3nnnc23)cc1	-47	-57	-4	-11	-14	/	/
CC/C(C)=N/N1C(=O)c2ccccc2NC1(C)CC (stereo not given)	-194	-211	-172	i	19*	45*	39*
CCCCCCc1ccc(NC(=O)[C@@H]2CC=C[C@@H]3CCN(Cc4ccccc4)C(=O)[C@@H]32)cc1	-1	0	2	5	/	/	/
Cc1cccc(-n2c(O)c(C=Nc3ccc(O)cc3)c3ccccc3c2=O)n1	-59	-70	-18	-76	18*	23*	23*
Cc1ccc(-n2nc3ccc(N)cc3n2)cc1Cl	i	i	-71	-186	-49	/	/
CCOC(=O)c1cnc2ccc(Br)cc2c1NCCO	6	4	0	7	0	/	/
O=C(CN(C(=O)CCC(=O)Nc1nccs1)c1ccc2c(c1)OCO2)NCc1ccc(F)cc1	-1	-9	-4	6	0	/	/
CC1(C)Cc2c(sc(NC(=O)c3ccc(C(=O)c4ccccc4)cc3)c2C#N)C(C)(C)N1	-3	-11	1	1	15*	1	15*
Cn1c(=O)c2[nH]c(-c3ccccc3Cl)c(O)c2n(C)c1=O	-36	-46	0	-2	58*	71*	77*
COC(=O)c1c(N)n(-c2ccc(NC(C)=O)cc2)c2nc3ccccc3nc12	i	i	i	i	24*	76*	73*
Cc1cc(O)ccc1NS(=O)(=O)c1ccc2c3c(cccc13)C(=O)N2	-16	-29	-5	-22	81*	86*	98*
O=C(COc1ccccc1F)c1ccc(O)cc1O	0	-1	-2	-4	1	/	/
CCN(CC)c1ccc2c(C)c(CO)c(=O)oc2c1	i	i	-426	i	50*	51*	36*	K7 EDANS ctr=>70
C#CCOc1c(Cl)cc(/C=N/O)cc1OC	-1	0	-1	-3	0	/	/
Cc1ccccc1C(=O)NNC(=O)c1ccoc1C	0	1	-3	5	0	/	/
SMILES	PLCg1 inh	PLCb3 inh	ADAM17 inh	ADAM10 inh	proKLK7 act	KLK7 act conf	EDANS interfere	others
COc1ccc(C2=NCCc3cc(OC)c(OC)cc32)cc1OC	-236	-242	-9	-23	17*	-1	11*
Cc1cc(C)n2c(Br)c(CN3CCCC(C)C3)nc2n1 (stereo not given)	-129	-148	-73	-314	15*	14*	16*
CCOC(=O)N/N=C/c1cn(CCCOc2ccc(C)cc2)c2ccccc12	2	0	6	0	0	/	/
CC1C2=C(CC(C)(C)CC2=O)NC2=C1C(=O)CC(C)(C)C2	i	i	i	i	19*	74*	73*
CCN(CC)C(=O)c1cc2c(=O)n3ccccc3nc2s1	i	i	i	i	64*	64*	82*
CCOc1ccc(-c2cncc3nccn23)cc1	-375	-459	i	i	17*	33*	36*
Cc1ccccc1C(=O)NC(=S)Nc1ccc(Cc2ccncc2)cc1	0	5	3	6	0	/	/
O=S(=O)(c1ccc(-c2cn3ccccc3n2)cc1)N1CCOCC1	i	i	i	i	16*	19*	16*	K7 EDANS ctr=>70
O=[N+]([O-])c1ccc(Nc2ccccc2)nc1	0	-5	2	5	0	/	/
COC(=O)CC1=C(C(=O)OC)[C@@H](c2ccccc2[N+](=O)[O-])C(C#N)=C(N)O1	-34	-48	-13	-40	38*	90*	71*	K7 EDANS ctr=8.7*
Cc1ccc(-c2nnn(CC(=O)N(CCN3CCOCC3)C(C(=O)NC3CCCC3)c3ccncc3)n2)o1 (stereo not given)	2	-6	-3	-8	1	/	/
Cc1cccc(N(CC(=O)NC2CC3CCC2C3)S(=O)(=O)c2ccccc2)c1 (stereo not given)	4	-1	5	12	0	/	/
CC(C)[C@H](NC(=O)N1CCn2c1nc1ccccc12)C(=O)N[C@H](Cc1ccccc1)C(=O)O	5	5	-5	-9	-1	/	/
COc1cc2c(cc1OC)CN(c1ccc3ccccc3n1)CC2	i	i	-82	-265	42*	70*	80*
CN1CCN(NC(=O)c2cc(-c3ccc(Cl)s3)nc3ccccc23)CC1	-335	i	-387	i	26*	-33	-24
CCc1ccc(CNC(=O)CC2C(=O)NCCN2Cc2ccccc2F)nc1 (stereo not given)	-13	-15	-12	-28	2	/	/
Cc1cc(=O)[nH]c2[nH][nH]c(=O)c12	5	-1	-8	-6	0	/	/

High-throughput results from PubChem.
